In the OligoGym collection one finds sensor-assay potency score (higher = more potent) data, which are given here for 39 sequences.
Further: reference of the scale not given here.

For the first test, the target named is ANKRD22. Put plainly: pooled miR-30 sensor sort-seq; sequence = guide strand. The conditions noted are these: shRNA.
The sequence TAGCATTAACTTCGACGCCAGC registered a sensor-assay potency score (higher = more potent) of -1.11.
In the case of TTGTCTTTGATACCATGAGGAA, the sensor-assay potency score (higher = more potent) is -1.48.
With TTTCTTCACAGCATAATGCAAG, the sensor-assay potency score (higher = more potent) was -0.597.
On to TTTTGAGGTTGACATTAGCATT, for which the sensor-assay potency score (higher = more potent) is -1.7.
Take TAGCATTCGTACAAGAGCCTCA: the sensor-assay potency score (higher = more potent) came out at 0.13.
On the same count and under the same terms, the result for TATCCAGTGAGCTCTCACCATG reads -1.62; that for TAAATTTTTTCTTCACAGCATA, -1.16.

For another test, the target named is ANKRD23. The test is described as above. To be noted: shRNA.
TTATCCAGATTAAATCTGGTAC showed a sensor-assay potency score (higher = more potent) of -0.803.
On the same count and under the same terms, to TTCCAATTTCAGCTTCTCCCGG belongs -0.86.
Take TTCTCCACTTACCAACTGCTGA: the sensor-assay potency score (higher = more potent) was -0.872.
TTTTCCACATAGTAACAACAGC: the sensor-assay potency score (higher = more potent) was -1.09.
In turn, TTCATGGCTTTGTAGCTGCCGT yielded a sensor-assay potency score (higher = more potent) of -0.986.
With TAGAGCAGCAGTAGCTTCATGG, the sensor-assay potency score (higher = more potent) was -0.653.
On to TTAAGATTCACTTTCTGGCGTT, for which the sensor-assay potency score (higher = more potent) is -0.127.
Turning to TAATTTGAAACGTACAGACGGT, the sensor-assay potency score (higher = more potent) was 0.00484.
TCTTTCTCCACTTACCAACTGC: the sensor-assay potency score (higher = more potent) is -0.293.
On the same count and under the same terms, the result for TGTCTCAGTCGCTTTTTCCGTC reads -0.0673; that for AAATCTTTCAAGTTTCTTCTTC, 0.216; that for TCTTTGAACCAAGTTTTCCAAG, -1.3.

The next test concerns the target ANKRD40. The description is as above. The conditions noted are these: shRNA.
The sequence ATTATTTTCACTTATCATCAGA returned a sensor-assay potency score (higher = more potent) of -0.625.
Take TGATCTTCTCCACTTGATCTGG: the sensor-assay potency score (higher = more potent) is -0.74.
As for TTGATCTGGATTAACACCCAGC, the sensor-assay potency score (higher = more potent) is -0.194.
For the sequence TAACAGGTAAGAGACCACCTGA, the sensor-assay potency score (higher = more potent) is -0.364.
In turn, TTGGAGTCGAGCAACATCCTTG showed a sensor-assay potency score (higher = more potent) of -0.239.
The sequence TTGTCCTTCCTTAACAGAGTAT registered a sensor-assay potency score (higher = more potent) of -0.746.
For TTTTGTGGTAAGAATTTCTTTG, the sensor-assay potency score (higher = more potent) was -0.767.
TTCACTTATCATCAGAACCAGT displayed a sensor-assay potency score (higher = more potent) of -0.41.
Sequence TAACTTTCTGATCTTCTCCACT displayed a sensor-assay potency score (higher = more potent) of -1.02.
TTCCTTAACAGAGTATTGGGTA registered a sensor-assay potency score (higher = more potent) of 0.698.
As to TATCATCAGAACCAGTTCCAGC, the sensor-assay potency score (higher = more potent) is -0.968.
Sequence TCGAGCAACATCCTTGTCCTTC displayed a sensor-assay potency score (higher = more potent) of -0.697.

Another test addresses ANKRD53. The test is described as above. To be noted: shRNA.
Sequence TGATAGTAGAGAAATGTCCTGC displayed a sensor-assay potency score (higher = more potent) of 0.127.
Sequence TTTCTGAGTGCCAGCTTCCGGA registered a sensor-assay potency score (higher = more potent) of -1.18.
As for AAACTTGTACTCCTCTACCAGG, the sensor-assay potency score (higher = more potent) was -1.13.
Regarding TTGACCTTGATACTCAATCAGG, the sensor-assay potency score (higher = more potent) is -0.673.
Regarding TTCATTTTCGTCATCTCACGGG, the sensor-assay potency score (higher = more potent) was found to be 0.469.
The sequence TTGCTAACATTCCACATTGTGG had a sensor-assay potency score (higher = more potent) of -1.32.
Same read-out and setting: the result for TCTGATAGCAGCTTCTCTGAGA reads -0.337; that for TTCATCGAATGTGTCACGCAGG, -0.608.
